70 compounds from PubChem BioAssay AID1030 (National Center for Advancing Translational Sciences (NCATS), 2008) can be followed below.

Out of some 220,000 compounds screened, about 16,000 (7.3%) were called active. Roughly 25% stayed inconclusive and do not appear here. The call rests on the fitted dose curve; in most records, active means well fitted inhibition curve with a large enough effect (not every such curve was filed as active); inconclusive means small, poorly fitted or top-dose-only effect, or another doubt; inactive means no such curve, though single readings can be large or run the other way. What follows is part of a selection rich in actives, with near analogues and random picks from the rest. Where a call stands in place of a potency, no number is given.
Potency means the concentration at half of the fitted maximal effect.

Aldehyde dehydrogenase 1A1 (Homo sapiens), sequence (P00352 whole entry, looked up): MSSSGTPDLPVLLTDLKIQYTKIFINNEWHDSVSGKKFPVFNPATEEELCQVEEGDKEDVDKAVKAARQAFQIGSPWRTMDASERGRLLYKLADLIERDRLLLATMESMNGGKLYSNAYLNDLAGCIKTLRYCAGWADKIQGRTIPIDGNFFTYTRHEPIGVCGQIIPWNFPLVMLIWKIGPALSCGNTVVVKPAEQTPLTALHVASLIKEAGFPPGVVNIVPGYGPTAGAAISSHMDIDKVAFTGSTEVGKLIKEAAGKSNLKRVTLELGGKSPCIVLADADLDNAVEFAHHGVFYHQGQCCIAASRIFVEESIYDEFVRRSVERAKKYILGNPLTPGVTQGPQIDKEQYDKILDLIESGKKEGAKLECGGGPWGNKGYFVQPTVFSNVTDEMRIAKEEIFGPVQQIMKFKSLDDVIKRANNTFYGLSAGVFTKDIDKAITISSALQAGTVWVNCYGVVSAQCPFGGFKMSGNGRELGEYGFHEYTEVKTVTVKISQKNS

This experiment addresses Aldehyde dehydrogenase 1A1 (Homo sapiens) (UniProt P00352). The experiment is described as follows: qHTS Assay for Inhibitors of Aldehyde Dehydrogenase 1 (ALDH1A1). The note with it: Purified ALDH1A1, NADH fluorescence, propionaldehyde substrate; series mostly up to 75.3 µM.
Take `C/C(=C\c1ccco1)C1Nc2cccc3cccc(c23)N1`: the Potency was 10 µM (active).
As to `Cc1cccc(N2CCN(C(c3ccccc3)c3nnnn3CC3CCCO3)CC2)c1C` (stereo not given), the Potency result was “inactive”.
To `O=C(CCN1C(=O)c2ccccc2C1=O)NCCCn1ccnc1` belongs “inactive”.
For `N#C/C(=C1/CCCN1)c1ccccn1` the value was “inactive”; for `COc1ccc(-c2nc3c(c4c2C[C@H](c2ccccc2)OC4)CN(C(=O)C2CC2)CC3)c(C)c1`, 0.398 µM (active).
For `O=C(CCN1C(=O)c2ccncc2C1=O)Nc1cc(F)ccc1F` the value was “inactive”; for `O=C(CSc1cccc[n+]1[O-])c1ccc(Cl)cc1`, “inactive”; for `CCOC(=O)c1sc(-c2cccc([N+](=O)[O-])c2)cc1N`, “inactive”.
On to `COCCCNC(=O)c1ccc(CNS(=O)(=O)c2ccc(NC(C)=O)cc2)cc1`, for which the Potency is 4.47 µM (active).
In the case of `COc1ccccc1NC(=O)C[n+]1ccccc1`, the Potency entry was “inactive”.
For the compound `Cc1cccc(C(=O)Nc2ccccc2C(=O)NCc2cccnc2)c1`, the Potency entry was “inactive”.
As for `Cc1c(Br)c([N+](=O)[O-])nn1CC(=O)Nc1sc2c(c1C(=O)OC(C)C)CCC(C)C2` (stereo not given), the Potency result was “inactive”.
To `O=C(Cc1cc(=O)[nH][nH]1)N/N=C/c1ccccc1[N+](=O)[O-]` belongs “inactive”; to `CCOC(=O)c1sc(NC(=O)CSc2nc3c(c(=O)n2-c2ccccc2)SCC3)c(C(=O)OCC)c1C`, “inactive”; to `C=CCOC(=O)NC(c1ccc(F)c(F)c1)C(C(=O)COC)C(=O)OC` (stereo not given), “inactive”.
For `c1ccc2c(C[n+]3csc4ccccc43)cccc2c1` the value was 10 µM (active); for `COc1cccc2c1OCC1COc3c(c(=O)n(C)c(=O)n3C)C21` (stereo not given), “inactive”.
With `O=C(Cc1ccc2c(c1)CCCC2)Nc1ccccc1Cl`, the Potency is 12.6 µM (active).
With `COc1ccc(OCC(=O)N2CCOCC2)cc1`, the Potency entry is “inactive”.
To `CCCCCc1nnc(NC(=O)c2ccc(=O)n(C)n2)s1` belongs “inactive”; to `COc1cccc(NCCC(=O)c2cccc([N+](=O)[O-])c2)c1`, 0.224 µM (active).
To `CCOC(=O)N1CCN(CC(=O)Nc2cc(C)nn2-c2nc3ccccc3s2)CC1` belongs 15.8 µM (active); to `O=C(Nc1ccc(Sc2ccc(Br)cc2)cc1)c1ccco1`, “inactive”.
To `CCCC(=O)Nc1ccccc1N1CCN(C(=O)c2ccccc2)CC1` belongs “inactive”; to `COc1ccc(CNC(=O)CCn2cccc2)cc1`, “inactive”; to `COc1ccc(OCC(=O)NNC(=O)c2cccc(C)c2)cc1`, “inactive”.
For `O=C(/C=C/c1ccc(Cl)cc1)Nc1ccc(S(=O)(=O)Nc2ncccn2)cc1`, the Potency result was “inactive”.
Take `Cn1cc(/C=C/C(=O)N2CCCC(C(=O)c3ccc(C(F)(F)F)cc3)C2)cn1` (stereo not given): the Potency entry is “inactive”.
For the compound `O=C(O)Cc1ccc(-c2ccccc2)cc1`, the Potency result is “inactive”.
As for `CCCCCCCC/C=C\CCCCCCCC(=O)OC[C@H](CO)OC(C)=O`, the Potency result was “inactive”.
To `CCNC(=S)NNC(=O)c1ccc2ncccc2c1` belongs “inactive”; to `O=C1N/C(=C/c2cccs2)C(=O)N1Cc1ccc(F)cc1`, “inactive”.
For `Cc1ccc(NN=Nc2nc3c([nH]2)c(=O)n(C)c(=O)n3C)cc1`, the Potency was 7.94 µM (active).
Regarding `CCOC(=O)N1CCC(=NNC(N)=O)CC1`, the Potency result was “inactive”.
To `O=C(CC(NS(=O)(=O)c1ccc(Cl)cc1)c1ccco1)NC1CCCC1` (stereo not given) belongs “inactive”.
In the case of `COc1ccc(OCc2cn3c(C)cc(C)nc3n2)cc1`, the Potency entry is “inactive”.
For `Cc1ccc(O)c(CNc2nc3ccccc3n2C)c1` the value was “inactive”; for `O=C(NN1C(=O)C2C3C=CC(O3)C2C1=O)c1ccncc1` (stereo not given), 17.8 µM (active).
For `COC(=O)NNC1=CC(=O)CC(C)(C)C1` the value was “inactive”; for `CCc1nnc(NC(=O)c2cccc(S(=O)(=O)N(C)c3ccc(OC)cc3)c2)s1`, “inactive”; for `CCOc1ccc(C(CC(=O)O)NC(=O)C23CC4CC(CC(C4)C2)C3)cc1OC` (stereo not given), “inactive”.
For `Cc1cccc(C)c1NC(=O)C1(N(C(=O)c2ccccn2)c2ccc(O)cc2)CCCCC1` the value was “inactive”.
As to `Cc1ccc(/C=N/NC(=O)Cn2ccc(C(F)(F)F)n2)o1`, the Potency result was “inactive”.
For `NC(=O)Nc1ccccc1C(=O)NCCc1ccccc1` the value was “inactive”.
With `O=C(CCC(=O)Nc1ccccc1)N/N=C/c1ccccc1F`, the Potency entry was “inactive”.
Consider `CC(=O)c1cc(-c2ccccc2)n(CC(=O)NC2CCCCC2)c1C`, for which the Potency entry was “inactive”.
To `Cc1cc(C)c(NC(=S)N2CCCC2C(=O)O)c(C)c1` (stereo not given) belongs 22.4 µM (active); to `Cc1nc(NC(=O)CN(C)S(=O)(=O)c2ccc(Cl)cc2)sc1C`, “inactive”.
For `COC(=O)c1cc(=O)n(-c2c(Cl)cc(C(F)(F)F)cc2Cl)[nH]1` the value was “inactive”; for `CNc1nnc(-c2ccco2)s1`, “inactive”.
To `C/C(=N\NC(=O)c1ccccc1C)c1ccc(N2CCOCC2)cc1` belongs “inactive”; to `Cn1nc(-c2ccccc2)c(CO)c1Sc1ccccc1`, “inactive”.
As for `CCN(CC)CC(=O)Nc1sc2c(c1C(=O)c1ccccc1C)CCC2`, the Potency entry was “inactive”.
On to `O=c1c2ccccc2oc2nc(C3CCCCC3)n(Cc3ccco3)c(=O)c12`, for which the Potency result was “inactive”.
Consider `Cn1cnc([N+](=O)[O-])c1Sc1ccccc1`, for which the Potency is 11.2 µM (active).
For `Cc1cccc(OCCC(=O)Nc2cc(S(=O)(=O)N3CCCCC3)ccc2N2CCOCC2)c1` the value was “inactive”; for `Fc1ccc(CNCc2ccc(Br)cc2)cc1`, “inactive”; for `COc1ccccc1N1CCN(C(=O)CN(Cc2ccc(Cl)cc2)S(C)(=O)=O)CC1`, “inactive”.
To `COc1ccccc1-c1nnc(SCC(=O)Nc2cc(C)on2)o1` belongs “inactive”; to `CC(C)OCCCNC(=O)c1ccc(C2SCC(=O)N2Cc2ccco2)cc1` (stereo not given), 10 µM (active).
To `COc1ccc(CCN=C2SCC(=O)N2Cc2ccccc2)cc1OC` belongs “inactive”.
Consider `O=C(CSC(=S)N1CCCCC1)c1c(F)cccc1F`, for which the Potency is 12.6 µM (active).
Take `COc1ccc(NC(=O)c2ccccc2[N+](=O)[O-])cc1OC`: the Potency result is “inactive”.
`O=C(Cc1ccc(-c2ccccc2)cc1)NC(c1ccccc1)c1ccccc1`: the Potency is 10 µM (active).
To `CCCC(C)C(=O)NCc1ccncc1` (stereo not given) belongs “inactive”.
To `Cc1ccc(NC(=O)Nc2nnc(-c3ccncc3)s2)cc1` belongs “inactive”; to `Cc1cccc(C)c1NC(=O)C1(C)c2cccc[n+]2CC(=O)N1Cc1cccs1` (stereo not given), “inactive”.
Regarding `CC(=O)Nc1ccc(S(=O)(=O)Nc2ccc(N3CCOCC3)c(F)c2)cc1`, the Potency entry is “inactive”.
For the compound `CCOC(=O)c1sc(NC(=O)CSc2ncccn2)c(C#N)c1C`, the Potency is 28.2 µM (active).
To `COc1ccc(NC(=S)NCCNC(C)=O)cc1` belongs “inactive”.
